In PubChem BioAssay AID1903 (Southern Research Specialized Biocontainment Screening …, 2009):
Among all 310,000 compounds or so, about 1,200 (0.39%) were called active. No rule for the calls is given here. The list is a sample of the results. Entries with a potency or affinity are not part of this list.

target: Large T antigen (Simian virus 40) (UniProt P03070); experiment: SV40 large T antigen inhibitors, biochemical (AID 1903); settings: SV40 large T antigen ATPase/helicase inhibition assay; at 20 µM; hits give high values
Sequence (P03070 whole entry, looked up): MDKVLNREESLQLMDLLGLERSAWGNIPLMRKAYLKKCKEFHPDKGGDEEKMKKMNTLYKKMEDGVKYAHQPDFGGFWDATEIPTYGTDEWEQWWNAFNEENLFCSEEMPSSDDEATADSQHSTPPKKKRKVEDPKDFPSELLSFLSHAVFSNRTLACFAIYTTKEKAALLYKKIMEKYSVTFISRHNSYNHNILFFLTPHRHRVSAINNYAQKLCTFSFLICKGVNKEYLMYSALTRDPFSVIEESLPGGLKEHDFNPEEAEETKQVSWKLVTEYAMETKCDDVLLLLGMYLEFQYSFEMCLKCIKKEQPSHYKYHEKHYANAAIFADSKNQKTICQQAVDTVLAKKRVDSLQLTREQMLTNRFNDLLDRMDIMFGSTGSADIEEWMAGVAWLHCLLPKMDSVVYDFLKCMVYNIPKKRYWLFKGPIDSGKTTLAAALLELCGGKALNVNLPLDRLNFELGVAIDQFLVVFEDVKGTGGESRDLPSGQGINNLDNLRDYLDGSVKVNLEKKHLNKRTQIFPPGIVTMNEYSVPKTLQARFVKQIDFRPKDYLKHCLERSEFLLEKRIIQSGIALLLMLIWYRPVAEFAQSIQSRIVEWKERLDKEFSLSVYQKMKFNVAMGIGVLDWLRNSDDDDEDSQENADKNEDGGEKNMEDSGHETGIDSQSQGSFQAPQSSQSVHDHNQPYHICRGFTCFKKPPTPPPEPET

inhibition, inactive:
Cc1ccc(C(=O)Nc2nc(=O)n(C(=O)c3ccccc3Cl)s2)cc1 6.99%, COc1ccc(Nc2cc(Nc3ccc(OC)cc3)ncn2)cc1 6.82%, CN(C)c1ccc(Nc2ccc([N+](=O)[O-])cn2)cc1 32.5%, COc1ccc(S(=O)(=O)N2CCCN(CC(=O)Nc3ccc4c(c3)OCO4)CC2)cc1 -44.5%, O=C(COC(=O)C1=COCCO1)NC1CCCCC1 4.07%, COC(=O)C1=C(C)N=c2s/c(=C3\C(=O)Nc4ccccc43)c(=O)n2C1c1ccccc1 (stereo not given) 12.3%, CCOC(=O)C1=C(C)N=c2s/c(=C3/C(=O)Nc4ccccc43)c(=O)n2C1c1ccc(C)cc1 (stereo not given) 24.6%, O=C(CCCC(=O)NCCc1ccccc1)NCCc1ccccc1 3.18%, Cc1ccc(S(=O)(=O)N2CCCC(c3nc(-c4ccc(C)o4)no3)C2)cc1 (stereo not given) 6.08%, Cc1ccc(-c2noc(C3CCCN(S(=O)(=O)c4ccc5ccccc5c4)C3)n2)o1 (stereo not given) -0.86%, CC(C)(C)c1cc(-c2nc(N)nc(N)n2)cc(C(C)(C)C)c1 6.71%, COc1cccc(CN2CCCC(N3CCc4ccccc4C3)C2)c1O (stereo not given) 11.4%, CC1CCN(C2=C(NS(=O)(=O)c3ccc(Cl)cc3)C(=O)c3ccccc3C2=O)CC1 16.2%, COc1ccc(NC(=O)Nc2ccc(O)c3ccccc23)cc1 27.9%, COc1ccc(C(=O)Nc2cccc3ccccc23)cc1 16.2%, CC1(C)Cc2ccccc2C(=C(C#N)C#N)N1 4.69%, CCOC(=O)c1ccc(NC(=O)c2cc3ccccc3o2)cc1 8.26%, O=C1N/C(=C\c2ccccc2)C(O)=C1C=NCc1ccccc1 18.3%, O=C1N/C(=C/c2ccc(Br)cc2)C(O)=C1C=NCc1ccccc1 4.99%, COC1=C(Nc2ccccc2)C(=O)c2ccccc2C1=O -28.6%, COC1=C(Nc2ccc(C)cc2)C(=O)c2ccccc2C1=O 3.75%, Cc1ccc(-c2nc(CS(=O)CC(=O)NCCN3CCOCC3)c(C)o2)cc1 (stereo not given) -1.85%, CC(=O)Cc1nsc(Nc2ccc(F)cc2)n1 5.39%, CCOc1ccc(NC(=O)CN(C)CC(=O)Nc2ccc(Br)cc2F)cc1OCC 2.33%, COC(=O)CCCC1=CC2=CC(=O)C(C)(OC(=O)c3ccc(Cl)nc3)C(=O)C2=CO1 (stereo not given) 23.8%, Cc1ccc(NC(=S)NNc2ccc([N+](=O)[O-])cc2S(=O)(=O)Nc2ccccc2C(=O)O)cc1C 31.6%, O=C(O)c1ccccc1Nc1ccc(OC(F)F)cc1 10.8%, CCN(CC)S(=O)(=O)c1ccc(/C=C/C(=O)OCC(=O)Nc2ccc(S(N)(=O)=O)cc2)cc1 0.26%, CC(=O)NC1=NN(c2ccccc2)C(=O)C1 13.1%, O=C(COc1ccc(Cl)cc1)NC1=NN(c2ccccc2)C(=O)C1 18.7%, COc1ccc(-c2nc3cc(C)ccn3c2NC(=O)c2ccccc2OC)cc1 9.33%, CNCCc1ccccn1 13.3%, COc1ccc(NC(=O)CSCC(=O)NCCc2ccccn2)cc1 0.35%, COCCN1Cc2cccc(C(=O)Nc3cccnc3)c2C1=O 1.93%, COc1cccc(CC(=O)OCC(=O)N(C)CC(=O)Nc2ccc(Cl)c(C(F)(F)F)c2)c1 5.39%, CCOc1ccccc1N(CC(=O)NC1CCCCC1)C(=O)CCC(=O)Nc1cc(C)ccn1 -4.71%, c1ccc(-c2csc(NC3=NCCCCC3)n2)cc1 -1.35%, Brc1ccc(-c2csc(NNC3=NCCCCC3)n2)cc1 21.1%, CCOC(=O)CN1C(=O)S/C(=C/c2ccc(N3CCCCC3)o2)C1=O -40.7%, COC(=O)CN1C(=O)S/C(=C/c2ccc(N3CCCCC3)o2)C1=O 22.2%, O=C1NC(=O)/C(=C\c2ccc(N3CCOCC3)o2)N1 12.2%, O=C1NC(=O)/C(=C/c2ccc(N3CCOCC3)o2)N1 35.9%, COc1ccc(-c2cn(Cc3ccc(C(N)=O)cc3)c(CCN)n2)cc1 15.2%, CCc1ccc(N2CC(C(=O)Nc3cc(C)on3)CC2=O)cc1 (stereo not given) 7.18%, COc1ccc(S(=O)(=O)N2CCc3cc4c(cc3C2C)OCCCO4)cc1 (stereo not given) -0.77%, O=C(/C=C/c1cccc([N+](=O)[O-])c1)NCC1CCCO1 (stereo not given) 1.2%, CCNc1c(NC(=O)C2CCC(C)CC2)c(=O)oc2ccccc12 (stereo not given) 7.89%, N#CCn1nnc(-c2ccc3c(c2)OCO3)n1 5.17%, COc1cc2nc(C3CCC3)nc(N3CCN(c4ccccn4)CC3)c2cc1OC 3.99%, O=C(N/N=C/c1ccc(N2CCOCC2)s1)c1ccccc1Cl 19.1%, Clc1cccc(N/N=C/c2ccc(N3CCOCC3)s2)c1 0.11%, O=C(N/N=C/c1ccc(N2CCOCC2)s1)c1ccccc1Br 28.7%, CC(C)(C)OC(=O)N/N=C\c1ccc([N+](=O)[O-])s1 9.37%, Cc1cc(-c2cc(-c3ccc(Cl)cc3)on2)nc(NCC2CC2)n1 19.1%, COC(C/C=C/[C@@H](O)[C@H](C)OCc1ccccc1)OC 7.24%, COc1cc2[nH]c(=O)n(CCCCCC(=O)NCCCN3CCOCC3)c(=O)c2cc1OC 9.95%, Nc1c(N)c2ccccc2oc1=O 3.21%, O=C1CCC(C(=O)NCCN2C(=O)S/C(=C\c3cccnc3)C2=O)=NN1 9.31%, COc1cc(/C=C2/NC(=O)N(CC(=O)Nc3cccc(C)c3)C2=O)ccc1OCC(N)=O 6.55%, CCOC(=O)c1[nH]c2ccccc2c1N=CN(CC)CC 13.2%, CCOC(=O)c1[nH]c2ccccc2c1NC(=S)Nc1ccccc1C 35.3%, CCCn1c(SCc2nc(N)nc(N3CCCCC3)n2)nc2c1c(=O)n(C)c(=O)n2C 27.3%, CC(C)N1C(=O)S/C(=C\c2ccc(-c3ccc(Cl)c(C(=O)O)c3)o2)C1=O 31%, CC1=NOC(=O)/C1=C\c1ccc(-c2ccc(Br)cc2C(=O)O)o1 37.7%, CC1=NOC(=O)/C1=C\c1ccc(-c2cccc(Cl)c2)o1 2.49%, CC1=NOC(=O)/C1=C/c1ccc(-c2ccc(Cl)cc2)o1 29.9%, O=C(O)c1cc(-c2ccc(/C=C3\NC(=O)N(c4ccccc4)C3=O)o2)ccc1Cl 22.8%, CC1=NOC(=O)/C1=C\c1ccc(-c2ccc(Br)cc2)o1 11.9%, Cc1ccc(NCC(=O)Nc2cccc(F)c2)cc1S(=O)(=O)N1CCCCCC1 30.7%, O=C(Cc1cccs1)Nc1nnc(SCc2ccc(C(F)(F)F)cc2)s1 21%, O=C(c1cnn2c(C(F)(F)F)cc(-c3ccccc3)nc12)N1CCOCC1 2.03%, CN(/N=C/Cc1nnnn1-c1ccc(Cl)cc1)c1ccccc1 12.9%, Fc1ccc2c(c1)C(c1ccncc1)=NNC(c1ccc(Cl)cc1)=N2 -2.03%, CCOc1ccc(S(=O)(=O)NCCC(=O)NC2CCCCC2)cc1 6.66%, CCC(C)CCN1C(N(C)C)=NC[C@@H]1CC(C)C (stereo not given in full) -8.26%, COc1cc(OC)c(NS(=O)(=O)c2ccc(Cl)c(C(=O)OC(C)C(=O)N3CCCC3)c2)cc1Cl (stereo not given) 0.34%, NS(=O)(=O)c1ccc(N/N=C/c2ccc(O)cc2O)c([N+](=O)[O-])c1 14.4%, NS(=O)(=O)c1ccc(N/N=C/c2ccccn2)c([N+](=O)[O-])c1 9%, O=C(CCC1COc2ccccc2O1)NCc1ccco1 (stereo not given) 9.35%, CC(=O)c1cc2cc(O)ccc2o1 3.38%, Cc1cc(=O)c2c(O)c(O)ccc2o1 27.4%, O=C(CCNC(=O)C1CCN(S(=O)(=O)c2ccccc2)CC1)NCc1ccncc1 18.3%, CCCCCCn1c(N(CC)CC)nc2c1c(=O)[nH]c(=O)n2C 19.9%, Oc1c(Br)cc(/C=N/Nc2ccc(Cl)nn2)cc1Br 31.9%, Oc1ccc(/C=N/Nc2ccc(C(F)(F)F)cn2)cc1 35.9%, Oc1cccc(/C=N/Nc2ccc(Cl)nn2)c1 1.08%, O=C(O)c1ccc(/C=N/Nc2ccc(C(F)(F)F)cn2)cc1 4.16%, CCOC(=O)C1CCCN(c2c(N3CCC(N4CCCCC4)CC3)c(=O)c2=O)C1 (stereo not given) 0.55%, CN1CCN(S(=O)(=O)c2cccc(C(=O)Nc3ccccc3N3CCOCC3)c2)CC1 8.67%, CCC(C)NC(=O)CN(c1ccc(Cl)c(Cl)c1)S(C)(=O)=O (stereo not given) 2.27%, COc1cccc(OC)c1C(=O)NNS(=O)(=O)c1ccc2ccccc2c1 4.3%, O=[N+]([O-])c1ccc(Cl)cc1Sc1nc2ccccc2o1 3.7%, O=[N+]([O-])c1ccc(CSc2nc3ccccc3o2)cc1 1.36%, Cc1nc(CCNC(=O)CC2C(=O)NCCN2CC(C)(C)C)nc2c1CCC2 (stereo not given) 17.9%, CC(=O)N1CCN(S(=O)(=O)c2cccc(C(=O)Nc3ccc(C)cn3)c2)CC1 10.6%
